Source: PubChem (Center for Chemical Genomics, University of Michigan)
Dicer processing = inhibitors of human Dicer processing of pre-microRNA. 6% of 47,000 active. z-score at 25 µM. Q9UPY3. cat-ELCCA pre-miR-21 Dicer processing, chemiluminescence; stronger effect = higher value. AID 1347074; in the data active = z-score above about 3, passing the limit was not always enough;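 note: plate controls were vehicle for no effect and no enzyme for full effect; higher signal means more uncleaved substrate so more Dicer inhibition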
An asterisk follows results filed as active. This is one part of a sample in which hits are shown more often than they occur.

SMILES	Dicer processing
N#CC1C(=O)NC(N2CCN(Cc3ccc4c(c3)OCO4)CC2)=NC12CCCCC2 (centres undefined)	-0.6
Cc1oc2cc(O)ccc2c(=O)c1Oc1ccc(Cl)cc1	0.45
O=C(OCc1ccccn1)c1ccc(COc2ccccc2Cl)o1	0.6
O=S(=O)(c1ccc(Cl)cc1)N1CCCc2ccccc21	0.24
CCOC(=O)c1ccc(Oc2sccc2[N+](=O)[O-])cc1	3.43*
O=C(Nc1ccc(OCc2ccccc2)cc1)N1CCCc2ccccc21	2.06
Cc1nnc(SCC(=O)Nc2ccc(F)cc2F)s1	0.78
C#CC(O)(c1ccc(OC)cc1)c1ccc(OC)cc1	1.55
COC(=O)Cc1c(C)nc(SCC(=O)Nc2ccccc2)[nH]c1=O	-2.49
Cn1c(=O)c2c(nc(Cl)n2Cc2ccc(F)cc2)n(C)c1=O	3.12*
CC1(C)CC(=O)C=C(SCc2ccc(Cl)cc2)S1	4.02*
Cc1ccc(C2c3c(oc4ccccc4c3=O)C(=O)N2c2nncs2)cc1 (centres undefined)	-0.44
Cc1ccc2ncc(NC(=O)c3ccc(F)cc3)c(=O)n2c1	-0.07
CCCCCCn1c(C(C)O)nc2ccccc21 (centres undefined)	-0.51
COc1ccc(Br)cc1CNc1cc(C)cc(C)c1	3.61*
CC1(C)OC(=O)CC1C(=O)N1CCOCC1 (centres undefined)	-1.31
CCOc1ccc(OCCSc2nc(C)cc(=O)[nH]2)cc1	0.06
COCCOC(=O)c1c(C)oc2ccc(OC(=O)c3cc4ccccc4o3)cc12	0.35
Cc1ccc(-c2nc(N)sc2-c2ccccc2)cc1	3.14*
COc1ccccc1N1CC(C)(C)C(=O)NC1=S	6.22*
OCC(c1ccccc1)C1CCCCC1 (centres undefined)	-0.88
O=C(O)c1c2c(nc3ccccc13)CCC2	1.59
O=C(c1ccncc1)N1c2ccccc2Sc2ccccc21	0.16
Cc1ccc(/C(O)=C2/C(=O)C(=O)N(CCCN(C)C)C23C(=O)N(C)c2ccccc23)cc1F (centres undefined)	-0.29
COc1ccc(CNCc2cc(Br)ccc2OC)cc1	2.19
SMILES	Dicer processing
COc1ccccc1C(C[N+](=O)[O-])c1c(N)n(C)c(=O)n(C)c1=O (centres undefined)	-1.69
CCCCCOC(=O)C1=C(C)NC2=C(C(=O)CCC2)C1c1ccc(OC)c(Br)c1 (centres undefined)	-0.77
CC(=O)OC1CCC2(C)C(=CCC3C2CCC2(C)C(C(=O)OC4CC5CCC4C5)CCC32)C1 (centres undefined)	-2.01
CCOC(=O)c1cc(C#N)c(Sc2n[nH]c(=O)n2Cc2ccccc2)nc1C(F)(F)F	-0.96
Cn1c(=O)c(Cc2ccccc2)c(OC(=O)c2ccccc2)c2ccccc21	0.78
O=C(CSc1nccc(-c2cccs2)n1)Nc1ccc(Oc2ccc(Cl)cc2Cl)cc1	0.63
Nc1nc(-c2cccnc2)nn1C(=O)c1ccc(Cl)cc1	-0.49
COC(=O)CNC(=O)Cn1cnc2c1c(=O)n(C)c(=O)n2C	2.86
CCN(CC)CCOC(=O)c1ccc(N[C@@H]2O[C@H](CO)[C@@H](O)[C@H](O)[C@H]2O)cc1	-1.29
CC(=O)CSc1nnc2sc3ccccc3n12	-0.21
Clc1ccc(-c2nnc3n2N=C(c2c[nH]c4ccccc24)CS3)cc1	0.47
CC(C)(C)c1cc2nc(C(F)(F)F)cc(NNC(=O)c3ccc(Cl)cc3)n2n1	5.22*
COc1ccc(/C=C/c2nc(-c3ccc(C)cc3)no2)cc1OC	3.76*
Cc1ccn2c(C(=O)N/N=C/c3ccc(OCc4ccccc4)cc3)c(C)nc2c1	1.19
O=[N+]([O-])c1ccc(-c2csc(-c3cc4nccc(-c5cccc(C(F)(F)F)c5)n4n3)n2)cc1	-0.09
COc1ccc(O)c(C2=NN3C(C2)c2cccc(OC)c2OC3c2ccc(O)c(OC)c2)c1 (centres undefined)	0.94
Cc1ccc(S(=O)(=O)N2CCN(S(=O)(=O)N3CCOCC3)CC2)c(C)c1	-1.88
Cc1nc2c(C#N)c[nH]n2c(=O)c1Cc1ccccc1	1.88
O=C(OCc1ccco1)c1sc2sccc2c1Cl	-0.4
Cc1cc(NC(=O)Nc2nc(-c3ccc(C)c(Cl)c3)c(C)s2)c(C(F)(F)F)o1	-0.81
S=C(Nc1ccccc1Cl)N1CCCc2ccccc21	3.76*
N#CC1=C2N=C(N)c3ccccc3N2C2=C(C(=O)CCC2)C1c1ccc(F)cc1 (centres undefined)	0.21
CCCCOC(=O)n1c(=O)oc2ccccc21	6.56*
N#CC(C(=O)c1cccc(C(F)(F)F)c1)=C1SCCCCS1	0.81
COc1ccc(C2c3c(oc4ccc(F)cc4c3=O)C(=O)N2Cc2ccc3c(c2)OCO3)cc1 (centres undefined)	-0.57
SMILES	Dicer processing
Cc1cccc(C)c1N=C1SCCS1	2
CN(C)c1c(Cl)c(Cl)c(Cl)c(Cl)c1Cl	0.5
NC(=O)C1CCN(C(=O)CN2C(=O)c3cccc4cccc2c34)CC1	-1
CCC(C)OC(=O)C1=C(C)NC2=C(C(=O)CC(c3ccccc3)C2)C1c1ccc(N(C)C)cc1 (centres undefined)	3.34*
CSc1nnc(-c2ccc(C(F)(F)F)nc2C)o1	-0.16
CC1(C)CC2(CCCN(Cc3nc4c(c(=O)[nH]3)C3(CCCC3)Cc3ccccc3-4)C2)CCO1 (centres undefined)	0.47
c1ccc(-c2nn3c(-c4ccccc4)nnc3s2)cc1	-0.02
Cc1cc(C)c2c(=O)cc(C(F)(F)F)oc2n1	0.65
O=c1[nH]c2ccc(S(=O)(=O)NCCc3ccc(F)cc3)cc2[nH]1	1.93
Cc1ccc(OCC2CN(Cc3ccccc3)C(=O)O2)cc1 (centres undefined)	0.12
COc1ccc(-c2nc3n(n2)C(=O)CC(c2ccc(Cl)cc2)S3)cc1 (centres undefined)	4.47*
CCN1C(=O)C2(/C(=C(/O)c3ccc(F)cc3)C(=O)C(=O)N2CCN2CCOCC2)c2ccccc21 (centres undefined)	5.7*
O=c1oc2cc(S(=O)(=O)N3CCCC3)ccc2c2ccc(S(=O)(=O)N3CCCC3)cc12	3.49*
OC1CSc2sc(=S)sc2SC1	-0.48
Cn1c(=O)c2c(nc(Cl)n2Cc2cccc(Cl)c2)n(C)c1=O	0
O=C(NC(=O)c1csc([N+](=O)[O-])c1)NN1CCOCC1	0.53
CC1=C/C(=C/N(C)c2ccccc2)C(=O)S1	-0.95
Fc1cccc(Nc2n[nH]c(=S)s2)c1	-0.02
Cc1ccc(CCC(=O)Nc2c(C)n(C)n(-c3ccccc3)c2=O)o1	0.22
Cc1ccc(S(=O)(=O)NCc2ccc3c(c2)OCO3)cc1C	0.26
O=S(=O)(c1ccc(Cl)cc1)N1CCSCC1	0.73
O=[N+]([O-])c1ccsc1Sc1ccc(C(F)(F)F)cn1	-0.18
C[C@](N)(Cc1ccc(O)c(O)c1)C(=O)O	1.28
CCOC(=O)c1ccc2c3c(onc13)-c1ccccc1C2=O	-1.11
CNNC(=S)Nc1ccc(Cl)cc1	0.59
SMILES	Dicer processing
Nc1nc2c3ccccc3nc(C3CC3)n2n1	-1.57
CC(C)(C)c1csc(NNC(=O)c2ccc(Cl)cc2)n1	12.6
Cc1ccccc1Cn1cc(NC(=O)c2cnn3c(C(F)F)cc(-c4ccccc4)nc23)cn1	-0.07
COC(=O)C1=C(C)NC(C)=C([N+](=O)[O-])C1c1ccccc1C(F)(F)F (centres undefined)	-0.71
CCCCCn1c(C2CC(=O)N(c3ccccc3)C2)nc2ccccc21 (centres undefined)	5.33*
CC1(C)CC(=O)C2=C(C1)Nc1ccccc1NC2c1cccs1 (centres undefined)	0.88
COc1ccc2sc(C(=O)O)c(Br)c2c1	4.33*
O=C(COC(=O)CN1C(=O)C(=O)c2ccccc21)NCc1ccco1	1.35
